According to PubChem BioAssay (EPA / NIEHS):
“And” between values parts separate entries of the source, which are not always exact repeats. Equal values may be shown once. Results filed as inconclusive are left out. Where a structure was tested more than once in an assay, its records may differ in their call. The source made the active and inactive calls. Rule for the calls, unless noted: active = hit-call score of the fitted dose curve at least 0.9, where 1 is the maximum; inactive = score below 0.9.

How the values were obtained:
[1] = read-out: Monocyte Chemoattractant Protein-1 (MCP1), CCL2 (gene 6347); assay: BSK_LPS_MCP1: BioMAP Diversity Plus: LPS Assay for Monocyte Chemoattractant Protein-1 (MCP1) Biomarker Activity (AID 2283081); details: primary human HUVEC with PBMC; actives raise or lower the signal;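 for AC50: secreted MCP-1 protein quantified by ELISA in culture supernatant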
Summary of the method: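 LPS-stimulated HUVEC/PBMC co-culture; chemical, 24 h; MCP-1 by ELISA; bidirectional fit vs DMSO; cytotoxicity via SRB (0.1% stain, 10% TCA fix, 560 nm) in parallel wells.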

[2] = BSK_LPS_PGE2: BioMAP Diversity Plus: LPS Assay for Prostaglandin E2 (PGE2) Biomarker Activity (AID 2283082); details: primary human HUVEC with PBMC; actives raise or lower the signal;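 for AC50: secreted prostaglandin E2 measured by ELISA in LPS-stimulated co-culture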
Summary of the method: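 PGE2 release measured by ELISA in an LPS-activated co-culture of human umbilical vein endothelial cells and peripheral blood mononuclear cells, read at 24 h post-dosing. DMSO served as baseline for bidirectional curve fitting.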

[3] = read-out: Macrophage colony-stimulating factor (MCSF), CSF1 (gene 1435); assay: BSK_LPS_MCSF: BioMAP Diversity Plus: LPS Assay for Macrophage colony-stimulating factor (MCSF) Biomarker Activity (AID 2283083); details: primary human HUVEC with PBMC; actives raise or lower the signal
Summary of the method: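 Compound is added to a human vascular primary co-culture of umbilical vein endothelium and blood mononuclear cells. After 24 h, M-CSF is quantified by ELISA. Signal changes are fitted in both directions against DMSO.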

[4] = read-out: Tissue Factor, F3 (gene 2152); assay: BSK_LPS_TissueFactor: BioMAP Diversity Plus: LPS Assay for Tissue Factor Biomarker Activity (AID 2283084); details: primary human HUVEC with PBMC; actives raise or lower the signal
Summary of the method: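 In this co-culture system of umbilical vein endothelium with PBMC, stimulated with LPS, cell-surface CD142 is detected by ELISA at 24 h. Endpoint values derive from bidirectional fitting, DMSO serving as baseline.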

[5] = read-out: Tumor necrosis factor (Homo sapiens) (UniProt P01375); assay: BSK_LPS_TNFa: BioMAP Diversity Plus: LPS Assay for Tumour Necrosis Factor alpha (TNFa) Biomarker Activity (AID 2283085); details: primary human HUVEC with PBMC; actives raise or lower the signal;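 for AC50: TNFa protein level quantified by ELISA in the co-culture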
Summary of the method: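 TNFa was quantified by ELISA in LPS-activated co-cultures of human endothelial cells and PBMC, 24 h post-dosing. Both increases and decreases versus DMSO were fitted.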

[6] = read-out: Vascular cell adhesion molecule 1 (VCAM1), VCAM1 (gene 7412); assay: BSK_LPS_VCAM1: BioMAP Diversity Plus: LPS Assay for Vascular cell adhesion molecule 1 (VCAM1) Biomarker Activity (AID 2283086); details: primary human HUVEC with PBMC; actives raise or lower the signal
Summary of the method: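 VCAM-1 quantified by ELISA in an LPS-activated co-culture of human endothelial cells and peripheral blood mononuclear cells, read 24 h post-treatment. Fitted in both directions versus DMSO; parallel SRB staining flags overt cytotoxicity.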

CD38, CD38 (gene 952) = assay: BSK_SAg_CD38: BioMAP Diversity Plus: SAg Assay for CD38 Biomarker Activity (AID 2283087); details: primary human HUVEC with PBMC; actives raise or lower the signal
Summary of the method: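 CD38 quantified by ELISA (fluorescence) in a superantigen-activated endothelial cell–PBMC co-culture at 24 h post-dose. Activity fitted in both directions relative to DMSO; parallel SRB and Alamar Blue cytotoxicity read-outs.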

CD40, CD40 (gene 958) = assay: BSK_SAg_CD40: BioMAP Diversity Plus: SAg Assay for CD40 Biomarker Activity (AID 2283088); details: primary human HUVEC with PBMC; actives raise or lower the signal
Summary of the method: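 Fluorescence ELISA read-out of CD40 from umbilical vein endothelium plus peripheral blood mononuclear cells, sampled 24 h after dosing. Values come from bidirectional curve fitting with DMSO as baseline.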

CD69, CD69 (gene 969) = assay: BSK_SAg_CD69: BioMAP Diversity Plus: SAg Assay for CD69 Biomarker Activity (AID 2283089); details: primary human HUVEC with PBMC; actives raise or lower the signal;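 for AC50: cell surface CD69 protein quantified by ELISA with fluorescence detection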
Summary of the method: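 Endothelial/PBMC co-culture; chemical added; 24 h incubation; CD69 ELISA with fluorescence detection; bidirectional fit vs DMSO.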

[7] = read-out: Monocyte Chemoattractant Protein-1 (MCP1), CCL2 (gene 6347); assay: BSK_SAg_MCP1: BioMAP Diversity Plus: SAg Assay for Monocyte Chemoattractant Protein-1 (MCP1) Biomarker Activity (AID 2283090); details: primary human HUVEC with PBMC; actives raise or lower the signal
Summary of the method: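 Values derive from bidirectional fitting of ELISA-measured MCP1 against DMSO controls. Readings were taken 24 h after dosing human vascular endothelial cells co-cultured with peripheral blood mononuclear cells under superantigen stimulation.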

[8] = read-out: E-selectin (Homo sapiens) (UniProt P16581); assay: BSK_SAg_Eselectin: BioMAP Diversity Plus: SAg Assay for Eselectin Biomarker Activity (AID 2283091); details: primary human HUVEC with PBMC; actives raise or lower the signal
Summary of the method: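 Primary human endothelial cells and peripheral blood mononuclear cells were co-cultured and exposed to chemical for 24 hours. E-selectin levels were then quantified by ELISA, with bidirectional curve fitting normalised to DMSO controls.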

[9] = read-out: Monokine induced gamma interferon (MIG), CXCL9 (gene 4283); assay: BSK_SAg_MIG: BioMAP Diversity Plus: SAg Assay for Monokine induced gamma interferon (MIG) Biomarker Activity (AID 2283092); details: primary human HUVEC with PBMC; actives raise or lower the signal
Summary of the method: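 Measures CXCL9 protein by ELISA in a human vascular primary-cell co-culture (umbilical vein endothelium with PBMC) 24 h after chemical addition. Activity is scored up or down from the DMSO control.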

[10] = BSK_SAg_PBMCCytotoxicity: PBMC Cytotoxicity Assessment in the BioMAP Diversity Plus: SAg Assay (AID 2283093); details: primary human HUVEC with PBMC;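 note: PBMC viability measured as Alamar Blue reduction fluorescence at 546/580 nm; fitted both ways against DMSO so a hit may be loss or gain of signal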;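 for AC50: PBMC superantigen activated with SEB plus TSST-1 one hour after compound addition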
Summary of the method: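 Alamar Blue reduction (6 h, ex/em 546/580 nm) read after 90 h culture of PBMC pre-dosed 1 h then stimulated with SEB plus TSST-1, 20 ng/mL each. Gain or loss of signal fitted relative to DMSO.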

[11] = read-out: Interleukin-8 (IL8), CXCL8 (gene 3576); assay: BSK_SAg_IL8: BioMAP Diversity Plus: SAg Assay for Interleukin-8 (IL8) Biomarker Activity (AID 2283094); details: primary human HUVEC with PBMC; actives raise or lower the signal
Summary of the method: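 ELISA readout of IL-8 from a superantigen-activated endothelial/PBMC primary human co-culture, taken 24 h post-dosing and fitted in both directions against DMSO; parallel SRB total-protein staining flags overt cytotoxicity.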

[12] = BSK_SAg_Proliferation: Cell Proliferation Assessment in the BioMAP Diversity Plus: SAg Assay (AID 2283095); details: primary human HUVEC with PBMC;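 note: relative cell number as total protein by SRB absorbance in sub-confluent culture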
Summary of the method: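 Relative cell number in the endothelial cell/PBMC co-culture was quantified at 96 h by SRB staining (0.1% SRB, 10% TCA fixation, read at 560 nm). Curves were fitted in both directions relative to DMSO baseline.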

[13] = BSK_SAg_SRB: Viability Assessment in the BioMAP Diversity Plus: SAg Assay (AID 2283096); details: primary human HUVEC with PBMC;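 note: cells read one day after compound addition; hits may be either gain or loss of signal compared with DMSO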
Summary of the method: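 SRB absorbance at 560 nm served as the viability read-out. Cells (HUVEC plus peripheral blood mononuclear cells) were TCA-fixed and stained 24 h post-dosing; activity fitted in both directions against DMSO controls.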

[14] = molecular target: human CYP1A2, CYP1A2 (gene 1544) (UniProt P05177); assay: NVS_ADME_hCYP1A2: NovaScreen (NVS) CYP450-related Enzyme Activity (ADME) Assay for human CYP1A2 (AID 2283102; active = hit-call score of the fitted dose curve at least 0.9, where 1 is the maximum;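 for AC50: fluorescence from turnover of a fluorogenic substrate by recombinant insect-cell CYP1A2; potency for inhibition since loss of fluorescence marks reduced CYP1A2 activity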)
Chain of human CYP1A2, CYP1A2 (gene 1544) (P05177 whole entry, looked up): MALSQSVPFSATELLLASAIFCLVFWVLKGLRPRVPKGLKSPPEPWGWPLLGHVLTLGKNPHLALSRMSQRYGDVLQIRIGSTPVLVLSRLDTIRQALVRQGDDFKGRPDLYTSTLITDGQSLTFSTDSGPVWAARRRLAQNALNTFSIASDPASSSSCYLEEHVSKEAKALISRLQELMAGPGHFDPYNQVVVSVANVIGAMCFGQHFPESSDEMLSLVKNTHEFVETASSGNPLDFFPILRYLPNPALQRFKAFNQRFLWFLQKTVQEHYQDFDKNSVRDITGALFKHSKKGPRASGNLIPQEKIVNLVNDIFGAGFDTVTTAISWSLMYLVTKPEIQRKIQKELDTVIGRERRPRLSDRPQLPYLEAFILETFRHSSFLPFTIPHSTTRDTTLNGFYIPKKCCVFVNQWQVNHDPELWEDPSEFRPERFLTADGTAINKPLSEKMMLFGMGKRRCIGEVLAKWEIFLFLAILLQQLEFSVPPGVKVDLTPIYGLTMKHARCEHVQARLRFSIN
Summary of the method: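 Compounds were tested at 10 uM in duplicate against recombinant CYP1A2 produced in insect cells. Enzyme activity was measured by fluorescence 0.5 h after dosing, with loss of signal versus acetonitrile control. Active compounds were re-tested in concentration series.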

[15] = molecular target: human CYP2B6, CYP2B6 (gene 1555) (UniProt P20813); assay: NVS_ADME_hCYP2B6: NovaScreen (NVS) CYP450-related Enzyme Activity (ADME) Assay for human CYP2B6 (AID 2283101; active = hit-call score of the fitted dose curve at least 0.9, where 1 is the maximum)
Chain of human CYP2B6, CYP2B6 (gene 1555) (P20813 whole entry, looked up): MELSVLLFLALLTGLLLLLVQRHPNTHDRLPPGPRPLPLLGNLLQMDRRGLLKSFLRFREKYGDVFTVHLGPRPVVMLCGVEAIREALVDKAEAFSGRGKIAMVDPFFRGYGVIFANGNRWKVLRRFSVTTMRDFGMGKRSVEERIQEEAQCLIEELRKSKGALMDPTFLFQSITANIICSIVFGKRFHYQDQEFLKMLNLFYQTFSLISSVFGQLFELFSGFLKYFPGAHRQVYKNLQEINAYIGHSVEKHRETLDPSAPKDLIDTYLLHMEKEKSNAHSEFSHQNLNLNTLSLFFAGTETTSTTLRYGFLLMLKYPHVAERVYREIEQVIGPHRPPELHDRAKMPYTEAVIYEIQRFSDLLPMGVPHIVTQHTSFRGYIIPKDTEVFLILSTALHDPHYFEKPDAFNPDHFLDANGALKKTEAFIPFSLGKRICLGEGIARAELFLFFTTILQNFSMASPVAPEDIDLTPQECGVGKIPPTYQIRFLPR
Summary of the method: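 Recombinant protein, specific fluorescent substrate, read at 1 h post-dosing. Primary: single 10 uM, duplicate; follow-up: concentration series. Activity = signal loss vs acetonitrile baseline, with positive and negative controls on every plate.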

[16] = molecular target: human CYP2C8, CYP2C8 (gene 1558) (UniProt P10632); assay: NVS_ADME_hCYP2C8: NovaScreen (NVS) CYP450-related Enzyme Activity (ADME) Assay for human CYP2C8 (AID 2283104)
Chain of human CYP2C8, CYP2C8 (gene 1558) (P10632 whole entry, looked up): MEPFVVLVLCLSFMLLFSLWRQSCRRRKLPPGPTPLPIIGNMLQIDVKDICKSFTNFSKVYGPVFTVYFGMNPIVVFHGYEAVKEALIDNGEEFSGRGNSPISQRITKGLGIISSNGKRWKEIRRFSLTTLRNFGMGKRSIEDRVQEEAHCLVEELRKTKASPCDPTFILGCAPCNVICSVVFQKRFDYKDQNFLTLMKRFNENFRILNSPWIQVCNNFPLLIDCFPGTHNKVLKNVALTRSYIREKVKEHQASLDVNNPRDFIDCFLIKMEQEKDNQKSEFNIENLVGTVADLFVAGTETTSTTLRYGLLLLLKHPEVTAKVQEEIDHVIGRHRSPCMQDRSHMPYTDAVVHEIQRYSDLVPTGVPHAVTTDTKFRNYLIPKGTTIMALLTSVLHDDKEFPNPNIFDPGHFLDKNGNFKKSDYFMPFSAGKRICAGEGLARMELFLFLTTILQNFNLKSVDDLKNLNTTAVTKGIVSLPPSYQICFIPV
Summary of the method: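 Fluorescence readout of substrate turnover by recombinant CYP2C8 after 0.5 h, baseline acetonitrile. Single-concentration duplicate screen at 10 uM preceded singleton concentration series (max 20 uM) for compounds passing the inhibition threshold.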

Measured: AC50

Chain of Tumor necrosis factor (Homo sapiens) (P01375 whole entry, looked up): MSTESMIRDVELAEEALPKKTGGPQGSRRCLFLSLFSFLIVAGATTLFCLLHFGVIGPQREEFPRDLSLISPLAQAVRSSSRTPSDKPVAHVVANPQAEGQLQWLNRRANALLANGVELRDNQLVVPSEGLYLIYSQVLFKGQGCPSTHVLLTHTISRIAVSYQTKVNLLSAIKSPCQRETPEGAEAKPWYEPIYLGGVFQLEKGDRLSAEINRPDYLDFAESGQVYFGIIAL
Chain of E-selectin (Homo sapiens) (P16581 whole entry, looked up): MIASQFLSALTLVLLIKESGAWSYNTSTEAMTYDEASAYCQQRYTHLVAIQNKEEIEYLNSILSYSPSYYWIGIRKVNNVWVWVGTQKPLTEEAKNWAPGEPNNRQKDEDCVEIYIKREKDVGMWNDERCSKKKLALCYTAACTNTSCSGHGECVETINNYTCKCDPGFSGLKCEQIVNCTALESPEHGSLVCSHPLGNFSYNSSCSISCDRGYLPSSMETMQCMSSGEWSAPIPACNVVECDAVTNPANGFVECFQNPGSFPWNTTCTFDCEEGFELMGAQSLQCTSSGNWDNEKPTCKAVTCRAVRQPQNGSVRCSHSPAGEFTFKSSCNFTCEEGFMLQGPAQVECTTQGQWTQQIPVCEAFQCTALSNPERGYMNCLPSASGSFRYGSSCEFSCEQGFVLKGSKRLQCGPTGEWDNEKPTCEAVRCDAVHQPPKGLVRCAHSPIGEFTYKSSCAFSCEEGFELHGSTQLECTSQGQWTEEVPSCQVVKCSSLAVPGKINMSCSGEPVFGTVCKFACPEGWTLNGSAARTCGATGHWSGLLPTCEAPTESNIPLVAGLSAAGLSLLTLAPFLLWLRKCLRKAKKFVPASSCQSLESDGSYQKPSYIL

CCNc1nc(Cl)nc(NC(C)C)n1
active: [5] 6.09 µM | [8] 13.9 µM | [14] 14.8 µM and 9.2 µM
not listed: [15] | [16]
inactive: all other assays above

O=C(O)c1nc(Cl)ccc1Cl
not listed: [14] | [15] | [16]
inactive: all other assays above

C#CCOS(=O)OC1CCCCC1Oc1ccc(C(C)(C)C)cc1 (stereo not drawn)
active: [1] 20 µM | [3] 15.8 µM | [4] 32.6 µM | [6] 10.1 µM | CD38, CD38 (gene 952) 5.43 µM | CD40, CD40 (gene 958) 7.36 µM | CD69, CD69 (gene 969) 5.11 µM | [7] 7.84 µM | [8] 4.02 µM | [9] 16.7 µM | [10] 14.6 µM | [11] 1.92 µM | [12] 1.16 µM | [13] 10.8 µM
inactive: [2] | [5] | [14]

O=C(O)COc1nc(Cl)c(Cl)cc1Cl
active: [5] 27.8 µM
not listed: CD69, CD69 (gene 969) | [14] | [15] | [16]
inactive: all other assays above

CO/C=C(/C(=O)OC)c1ccccc1Oc1cc(Oc2ccccc2C#N)ncn1
active: [1] 27.1 µM [middle of 4 runs] | [2] 9.64 µM | [3] 24.5 µM [middle of 4 runs] | [4] 35.3 µM | [5] 15.5 µM | [6] 11 µM and 8.26 µM and 19.7 µM | CD38, CD38 (gene 952) 20 µM [middle of 4 runs] | CD40, CD40 (gene 958) 20.6 µM [middle of 4 runs] | [7] 26.6 µM and 25.4 µM | [8] 17.4 µM [middle of 4 runs] | [9] 34.9 µM and 34.2 µM and 30 µM | [10] 6.9 µM and 5.28 µM and 13 µM | [11] 12.5 µM [middle of 4 runs] | [12] 13.9 µM [middle of 4 runs] | [13] 21.1 µM and 15.4 µM
inactive: [2] | [4] | [5] | [6] | [7] | [9] | [10] | [13]

CCCN(CCC)c1c([N+](=O)[O-])cc(S(N)(=O)=O)cc1[N+](=O)[O-]
inactive: [1] | [2] | [4] | [5] | [15]
active: [1] 37.8 µM and 35.1 µM and 33 µM | [2] 34.7 µM | [3] 32.3 µM [middle of 4 runs] | [4] 34.3 µM and 38.1 µM and 32.8 µM | [5] 33.6 µM and 32.2 µM | [6] 34.6 µM [middle of 4 runs] | CD38, CD38 (gene 952) 38.7 µM [middle of 4 runs] | CD40, CD40 (gene 958) 35.8 µM [middle of 4 runs] | [7] 34.8 µM [middle of 4 runs] | [8] 33.1 µM and 31.4 µM and 30 µM | [9] 39.5 µM [middle of 4 runs] | [10] 30.7 µM [middle of 4 runs] | [11] 39.7 µM [middle of 4 runs] | [12] 30.2 µM [middle of 4 runs] | [13] 32.3 µM [middle of 4 runs] | [16] 4.89 µM

COC(=O)C(C)Oc1ccc(Oc2ccc(Cl)cc2Cl)cc1 (stereo not drawn)
inactive: [1] | [3] | [4] | [5] | [6] | CD38, CD38 (gene 952) | CD40, CD40 (gene 958) | CD69, CD69 (gene 969) | [7] | [8] | [9] | [10] | [11] | [12] | [13]
active: [1] 28.9 µM | [2] 11.4 µM and 12 µM and 23.5 µM | CD38, CD38 (gene 952) 10.9 µM | CD40, CD40 (gene 958) 13.6 µM | [7] 20 µM

CCCCOC(=O)c1ccccc1C(=O)OCCCC
inactive: [1] | [2] | [3] | [4] | [5] | [6] | CD38, CD38 (gene 952) | CD40, CD40 (gene 958) | [7] | [8] | [9] | [10] | [11] | [13] | [16]
active: CD40, CD40 (gene 958) 15.4 µM | [8] 20 µM | [12] 29.2 µM and 31.4 µM | [14] 7.03 µM and 7.88 µM
